From PubChem BioAssay (NCATS) come the findings set out here.

Results filed as inconclusive are left out. Calls of active or inactive are those of the source. The call rests on the fitted dose curve; in most records, active means well fitted cell-killing curve with a large enough effect; inconclusive means small, poorly fitted or top-dose-only effect; inactive means flat fitted curve, though single readings scatter.
Potency means the concentration at half of the fitted maximal effect.

One experiment in a line: Cellular viability qHTS for adrenocortical cancer (ACC) cell line SW-13 (AID 1963989). Further: nearly all actives have a fitted effect of over 65% in size.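 On activity (max response): cells grown in serum-free medium with ITS supplement; on the % scale 0 is the no-effect control and ±100 the full control effect.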 The note with it: SW-13 ACC cells viability, CellTiter-Glo, 48 h; activity (max response): active compounds read low. A digest of the protocol:
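SW-13 cells in ITS-supplemented serum-free DMEM were plated overnight, then exposed for 48 h at 37C to compound titrations (up to 46 uM final). Viability was read by CellTiter-Glo luminescence; four-parameter logistic fits gave IC50 and efficacy.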
`Cc1ccc(CCn2c3c(c4cc(Cl)ccc42)CN(C)CC3)cn1`: the activity (max response) is -12.3% (inactive).

Take `OC1CCC([C@H](O)C[C@H]2c3c(F)cccc3-c3cncn32)CC1` (some centres not stated): the activity (max response) was -0.756% (inactive).

Take `CCc1oc2ccccc2c1C(=O)c1cc(I)c(O)c(I)c1`: the Potency was 5.8 µM (active).

Regarding `OC(CCN1CCCCC1)(c1ccccc1)c1ccccc1`, the activity (max response) is 3.2% (inactive).

For the molecule `COc1ccc(Oc2cc(NCCC(F)(F)F)c3ncc(-c4ccc(C(=O)NC5CC5)c(C)c4)n3n2)c(F)c1F`, the activity (max response) is -17.7% (inactive).

Regarding `O=C(O)c1ccc(O)c2ncccc12`, the activity (max response) was -6.62% (inactive).

For `C[C@H](Nc1ncnc2nc[nH]c12)c1cc2ccc(F)cc2nc1-c1ccccn1`, the activity (max response) was -8.13% (inactive).

Turning to `O=C(NC1CCN(CCc2c[nH]c3ccccc23)CC1)c1ccccc1`, the activity (max response) is -18.1% (inactive).

For the molecule `C[C@]12CC[C@H]3[C@@H](CCC4=CC(=O)CC[C@@]43C)[C@@H]1CC[C@@H]2C(=O)CO`, the activity (max response) is -8.44% (inactive).

Turning to `COc1cc2c(cc1OC)C(=O)C(CC1CCN(Cc3ccccc3)CC1)C2` (configuration not stated), the activity (max response) was -16.2% (inactive).

For the molecule `CC(=O)[C@H]1CC[C@H]2[C@@H]3C=CC4=CC(=O)CC[C@@]4(C)[C@@H]3CC[C@]12C`, the activity (max response) was -20.4% (inactive).

`N#C/C(=C1\SCC(c2ccccc2Cl)S1)n1ccnc1` (configuration not stated): the activity (max response) was -13.5% (inactive).

Regarding `O=C1S/C(=C\c2ccc(OCc3cccc(B(O)O)c3)cc2)C(=O)N1Cc1ccc(F)cc1`, the activity (max response) is -17.7% (inactive).

With `CC(C)OC(=O)[C@H](C)N[P@](=O)(OC[C@H]1O[C@@H](n2ccc(=O)[nH]c2=O)[C@](C)(F)[C@@H]1O)Oc1ccccc1`, the Potency is 3.98 µM (active).

As for `Cc1ccc(NC(=O)[C@H]2CCCN(C(=O)c3c(C)cccc3F)[C@H]2c2ccc(NC3CCCC3)cc2)cc1C(F)(F)F`, the activity (max response) was -13.2% (inactive).

Turning to `CC(C)n1c(/C=C/[C@@H](O)C[C@@H](O)CC(=O)O)c(-c2ccc(F)cc2)c2ccccc21`, the activity (max response) was 5.25% (inactive).

For the molecule `CC1CC(=O)NN=C1c1ccc(NCC(C)(C)NCC(O)COc2cc(Cl)ccc2C#N)cc1` (configuration not stated), the activity (max response) was -8.94% (inactive).

Regarding `CC1=C(C(=O)Nc2cc3cn[nH]c3cc2F)C(c2ccc(C(F)(F)F)cc2)CC(=O)N1` (configuration not stated), the activity (max response) is 5.03% (inactive).

As to `CC(C)(C)CC(=O)OCC(=O)[C@@]1(O)CC[C@H]2[C@@H]3CCC4=CC(=O)C=C[C@]4(C)[C@H]3[C@@H](O)C[C@@]21C`, the activity (max response) was -10.9% (inactive).

On to `CC(C)C(=O)Nc1cccc(C2CN3CCSC3=N2)c1` (configuration not stated), for which the activity (max response) was -3.96% (inactive).

As to `CN(C)CCOC(=O)C(c1ccccc1)C1(O)CCCC1` (configuration not stated), the activity (max response) was 6.08% (inactive).

On to `CS(=O)(=O)Oc1ccc2c(NC(N)=O)c(C(=O)c3ccc(Cl)cc3Cl)oc2c1`, for which the activity (max response) is -2.55% (inactive).

As for `Nc1ccc(S(=O)(=O)Nc2ccc(Cl)nn2)cc1`, the activity (max response) was 1.77% (inactive).

Regarding `Cc1ccc(Nc2cc(N[C@@H]3CCCC[C@@H]3N)nnc2C(N)=O)nc1C`, the activity (max response) was -5.27% (inactive).

`CN1CCC(OC(c2ccccc2)c2ccccc2)CC1`: the activity (max response) is 0.851% (inactive).

Consider `CCC(C)CNCC(=O)N1CCc2sccc2C1c1cccc(C)n1` (configuration not stated), for which the activity (max response) is 11.1% (inactive).

For the molecule `Cc1cc(=O)c2c(O)c3c(O)cc(=O)c4c3c3c(cc(O)c1c23)C(C)(C)C=4O`, the Potency was 1.78 µM (active).

As to `CCOC(=O)COc1ccc2c(C)c(CCN(CC)CC)c(=O)oc2c1Cl`, the activity (max response) is 0.298% (inactive).

A further experiment can be described thus: Cellular viability qHTS for adrenocortical cancer (ACC) cell line NCI-H295R (AID 1963990). Further: nearly all actives have a fitted effect of over 60% in size.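 On activity change, negative = viability loss: 0% = DMSO only wells and -100% = full killing with cytotoxic reference compound.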 Particulars: CellTiter-Glo ATP luminescence, 48 h; series mostly up to 46.1 µM; activity change, negative = viability loss: at the top concentration. A digest of the protocol: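 Luminescent ATP read-out (CellTiter-Glo, 20 min RT) after 48 h drug exposure of NCI-H295R cells; a titration up to 46 uM final. Data normalized to doxorubicin (100% inhibition) and DMSO (0%); 4-parameter fit gives IC50, max response.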
As to `CN1CCCC(n2nc(Cc3ccc(Cl)cc3)c3ccccc3c2=O)CC1` (configuration not stated), the Potency was 18.4 µM (active).

With `COc1ccc(Nc2cc(-c3cnc(N)nc3)nc(N3CCOCC3)n2)cn1`, the Potency was 2.24 µM (active).

With `CS(=O)(=O)Oc1ccc2c(NC(N)=O)c(C(=O)c3ccc(Cl)cc3Cl)oc2c1`, the “activity change, negative = viability loss” value was -5.28% (inactive).

With `Cc1cc(=O)c2c(O)c3c(O)cc(=O)c4c3c3c(cc(O)c1c23)C(C)(C)C=4O`, the Potency was 2.24 µM (active).
